FLuc counter: counter-screen for miR-21 project: firefly luciferase inhibitors or activators; actives 6.9% (n = 360,000); purified FLuc, Km substrates, luminescence inhibition; P08659; Potency, µM (titrated, usually from 57.5 µM), inactives show top-dose activity change, negative = inhibition, hits mostly inhibitors;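 further: plate controls were vehicle for no effect and reference inhibitor for full effect; nearly all actives have a fitted effect of over 55% in size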
Target sequence (P08659 whole entry, looked up): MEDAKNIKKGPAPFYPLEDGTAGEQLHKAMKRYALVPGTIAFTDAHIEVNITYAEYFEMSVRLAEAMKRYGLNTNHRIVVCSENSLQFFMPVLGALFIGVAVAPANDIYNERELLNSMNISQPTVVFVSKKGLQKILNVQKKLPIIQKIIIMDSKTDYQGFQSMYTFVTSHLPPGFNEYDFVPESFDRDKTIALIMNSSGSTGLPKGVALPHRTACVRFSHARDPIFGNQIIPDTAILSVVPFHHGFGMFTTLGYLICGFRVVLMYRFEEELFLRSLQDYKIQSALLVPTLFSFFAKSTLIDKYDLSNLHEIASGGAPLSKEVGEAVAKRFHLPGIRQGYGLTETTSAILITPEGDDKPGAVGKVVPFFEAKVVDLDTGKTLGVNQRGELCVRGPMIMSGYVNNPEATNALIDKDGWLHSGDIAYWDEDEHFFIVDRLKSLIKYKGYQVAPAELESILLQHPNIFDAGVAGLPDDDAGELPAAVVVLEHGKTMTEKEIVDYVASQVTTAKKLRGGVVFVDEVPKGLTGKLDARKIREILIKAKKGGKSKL
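Purified P. pyralis luciferase (10nM final) with 10uM D-luciferin and 10uM ATP (Km levels) in 50mM Tris acetate pH 7.5, 10mM Mg acetate, 0.01% Tween-20, 0.05% BSA; qHTS 6-point titration, ~60 µM downward; luminescence read.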
Rab9 prom act: activates the Rab9 promoter | Huh7 Rab9 promoter-luciferase reporter, luminescence, 24 h | actives 2.8% (n = 320,000) | AID 485297 | Potency, µM (series often up to 9.22 µM), for inactives: at the highest dose activation, negative = inhibition, most hits filed as activators; further: % of control where 0% means no effect; nearly all actives have a fitted effect of over 60% in size
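Huh7 reporter line, Rab9 promoter upstream of luciferase. Compound exposure 24 h at 37 °C in reduced-serum medium with 10% FBS. Read-out: luminescence.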
SMN2 splice up: SMN2 splice variant enhancement | HEK293 SMN2-luciferase splicing reporter, luminescence, 30-36 h | Potency, µM (top dose mostly 46.1 µM), for inactives: top-dose activity change, positive = activation, actives largely listed as activators | actives 2.8% (n = 210,000) | AID 1458; further: % of control where 0% means no effect; nearly all actives have a fitted effect of over 55% in size
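HEK293 cells carry an SMN2 minigene-luciferase reporter in which exon 7 inclusion puts luciferase in frame. Cells were seeded at 2000 cells/well, attached for 10-12 hours, then exposed to compounds for 30-36 hours at 37C before ONE-Glo luminescence.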
NPC1 prom act: NPC1 promoter activation; Huh7 NPC1 promoter luciferase reporter, 24 h; Potency, µM (titrated, usually from 9.22 µM), for inactives: at the highest dose activation, most hits filed as activators; actives 2.4% (n = 320,000); AID 485313; further: % of control where 0% means no effect; nearly all actives have a fitted effect of over 60% in size
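Luminescence from an NPC1 promoter-driven luciferase reporter in stably transfected Huh7 cells was measured after 24 h compound treatment at 37 °C, followed by 10 min ambient incubation with luciferase detection reagent.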
Luc counter: Kinase-Glo luciferase inhibition (counter-screen). Potency, µM (top dose mostly 38.3 µM), for the others: at the highest dose activity change, negative = inhibition, usual class: inhibitors. AID 1379. Kinase-Glo luciferase, ATP luminescence, 8 min. Q27757. actives 0.28% (n = 200,000); further: on the % scale 0 is the no-effect control and ±100 the full control effect; nearly all actives have a fitted effect of over 60% in size
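Compounds were added to a substrate mix at pH 7.2 (50 mM imidazole, 10 uM ATP, within the enzyme's linear range), followed by Kinase-Glo detection reagent; luminescence was measured after 8 minutes at ambient temperature.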
ELG1 genotoxic: genotoxicity induction in ELG1-luciferase HEK293T cells. HEK293T ELG1-luciferase reporter, luminescence, 16 h. Potency, µM (doses to about 46 µM), without a hit: top-dose activity change, positive = activation, actives largely listed as activators. actives 1.3% (n = 330,000). AID 504466; further: % of control where 0% means no effect; nearly all actives have a fitted effect of over 60% in size
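HEK293T cells expressing luciferase-tagged ELG1 were treated with compound or DMSO for 16 hr at 37°C. Luciferase activity was then read after 30 min with ONE-Glo at room temperature; rising signal flags genetic stress.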
* marks the source's active call; other numbers are inactive results; [ ] = another dose, or the depositor's remark. Sampled rows, rich in hits. Any-hit rate of the full collection: about 7.4%. The call rests on the fitted dose curve; in most records, active means well fitted curve in the direction sought with a large enough effect; inconclusive means small, poorly fitted or top-dose-only effect, or another doubt; inactive means no such curve, though single readings can be large; an effect the other way counts as inactive or inconclusive. Potency means the concentration at half of the fitted maximal effect.

What do the screens show for `N#C/C(=C\c1ccc(N2CCCCC2)o1)C(N)=O`?
FLuc counter: inconclusive; Rab9 prom act: 7.2%; NPC1 prom act: 14.6%; Luc counter: -2.3%; ELG1 genotoxic: 7.5%

How did CN(C)c1nc(-c2ccoc2)nc2ccccc12 do in these assays?
SMN2 splice up: -0.3%; Luc counter: -3.2%

How did COCCn1c(C)cc(C(=O)COC(=O)c2ccc(S(=O)(=O)N(C)C)cc2)c1C do in these assays?
ELG1 genotoxic: 3.7%

How did COc1ccc2o/c(=N/NC(=O)c3cccs3)c(C(N)=O)cc2c1 do in these assays?
FLuc counter: inconclusive; Rab9 prom act: inconclusive; SMN2 splice up: 14.1µM*; NPC1 prom act: inconclusive; Luc counter: -3.0%; ELG1 genotoxic: 14.4%

How did COc1ccc2c(c1)c(=O)oc1c(C)c(OCC(=O)N3CCc4ccccc4C3)ccc12 do in these assays?
FLuc counter: -13.1%; Rab9 prom act: 6.7%; SMN2 splice up: -18.2%; NPC1 prom act: -2.1%; Luc counter: -6.7%; ELG1 genotoxic: 1.8%

Results for N#C/C(=C/c1ccc(N2CCOCC2)o1)c1ccc(Cl)cc1 ?
FLuc counter: 8.49µM*; Rab9 prom act: 2.82µM*; SMN2 splice up: inconclusive; NPC1 prom act: 3.55µM*; Luc counter: -1.3%; ELG1 genotoxic: inconclusive

How did CCc1ccc2nc(NC(=O)CSCc3c(C)noc3C)sc2c1 do in these assays?
FLuc counter: 21.3µM*; Rab9 prom act: 20.4%; SMN2 splice up: inconclusive; NPC1 prom act: 4.9%; Luc counter: 0.3%; ELG1 genotoxic: 7.8%

What do the screens show for `Cc1cccc(C(=O)NCC(c2ccc(F)cc2)N2CCOCC2)c1` (configuration not stated)?
FLuc counter: 4.1%; Rab9 prom act: -1.5%; SMN2 splice up: -0.7%; NPC1 prom act: -3.3%; Luc counter: -1.8%; ELG1 genotoxic: 0.0%

How did COc1ccccc1C(=O)Nc1nc(-c2ccccc2)ns1 do in these assays?
FLuc counter: inconclusive; SMN2 splice up: 9.0%

What do the screens show for `CCCc1nc(Nc2nc3ccccc3o2)nc(C)c1C(=O)OCC`?
FLuc counter: 2.69µM*; Rab9 prom act: 1.78µM*; SMN2 splice up: inconclusive; NPC1 prom act: inconclusive; Luc counter: -8.2%; ELG1 genotoxic: inconclusive

What do the screens show for `O=C(CCS(=O)(=O)c1ccccc1)Nc1ccc(-c2nc3ccccc3s2)cc1`?
FLuc counter: -19.5%; Rab9 prom act: 0.501µM*; SMN2 splice up: 1µM*; NPC1 prom act: 1.58µM*; Luc counter: 4.0%; ELG1 genotoxic: inconclusive

What do the screens show for `O=C(CCSc1ccccc1)NC1CCCCCC1`?
FLuc counter: 10.7µM*; Rab9 prom act: -7.6%; SMN2 splice up: 1.6%; NPC1 prom act: -0.1%; Luc counter: 1.0%; ELG1 genotoxic: 0.1%

How did COc1cccc(NC(=O)c2ccc3c(c2)OCO3)c1 do in these assays?
FLuc counter: 2.69µM*; Rab9 prom act: 0.447µM*; NPC1 prom act: 0.501µM*; ELG1 genotoxic: 6.51µM*

Results for COc1ccccc1/C=C/C=N/NC(=O)c1cnccn1 ?
FLuc counter: inconclusive; Rab9 prom act: 23.4%; NPC1 prom act: 13.5%; Luc counter: -2.0%; ELG1 genotoxic: 12.8%

What do the screens show for `COc1ccc(/C=C/C(=O)Nc2ccccc2C(=O)N2CCCC2)cc1`?
FLuc counter: 9.53µM*; Rab9 prom act: inconclusive; SMN2 splice up: 7.5%; NPC1 prom act: inconclusive; Luc counter: 1.8%; ELG1 genotoxic: 15.4%

How did COc1ccccc1NC(=O)c1ncn(-c2ccccc2)n1 do in these assays?
FLuc counter: inconclusive; SMN2 splice up: 11.2µM*

Results for O=C(Oc1ccc(-c2cn3c(n2)SCC3)cc1)c1ccccc1 ?
FLuc counter: inconclusive; Rab9 prom act: 0.7%; SMN2 splice up: inconclusive; NPC1 prom act: 0.3%; Luc counter: -11.9%; ELG1 genotoxic: 18.4µM*

Results for Cc1ccccc1C(=O)N(CC(=O)Nc1sc(C)c(C)c1C(N)=O)C1CCCC1 ?
FLuc counter: 3.4%; Rab9 prom act: -1.4%; NPC1 prom act: 10.5%; ELG1 genotoxic: -23.8%

Results for Cc1ccc(Nc2nc3ccccc3n3cnnc23)cc1Cl ?
FLuc counter: inconclusive; Rab9 prom act: 23.4%; NPC1 prom act: inconclusive; ELG1 genotoxic: 2.8%

How did COc1ccccc1NC(=O)c1cn(-c2ccccc2)nc1-c1ccccc1 do in these assays?
FLuc counter: -11.8%

Results for CCOc1ccc(N/C=C/C(=O)c2ccc(C)cc2)c([N+](=O)[O-])c1 ?
FLuc counter: 1.35µM*; Rab9 prom act: inconclusive; SMN2 splice up: inconclusive; NPC1 prom act: 1.41µM*; Luc counter: -27.4%; ELG1 genotoxic: inconclusive

How did Cc1ccc(-n2c3c(c(=O)[nH]c2=O)C(NC(=O)C(C)(C)C)(C(F)(F)F)C(=O)N3)cc1 (configuration not stated) do in these assays?
FLuc counter: -1.0%; SMN2 splice up: -2.7%

What do the screens show for `O=C1NC(=O)/C(=C\c2ccc(OCc3ccccc3)cc2)S1`?
FLuc counter: 19µM*; Rab9 prom act: 15.8%; NPC1 prom act: 3.6%; ELG1 genotoxic: 11.0%

What do the screens show for `C/C(=N\NC(=O)c1ccc2ccccc2c1)c1cccs1`?
FLuc counter: 4.26µM*; Rab9 prom act: 1µM*; NPC1 prom act: 1.12µM*; ELG1 genotoxic: 2.06µM*

How did O=C(Nc1nc2cc3c(cc2s1)OCCO3)C1=COCCO1 do in these assays?
FLuc counter: 0.0536µM*; Rab9 prom act: -24.5%; NPC1 prom act: -23.0%; ELG1 genotoxic: inconclusive

Results for O=C(Nc1ccc(-c2csnn2)cc1)C(Cl)(Cl)Cl ?
FLuc counter: -19.1%; Rab9 prom act: 0.2%; NPC1 prom act: 4.2%; ELG1 genotoxic: 0.2%

Results for O=C(/C=C/c1ccc2ccccc2c1)c1ccoc1 ?
FLuc counter: 0.536µM*; Rab9 prom act: inconclusive; SMN2 splice up: -4.6%; NPC1 prom act: inconclusive; Luc counter: -0.5%; ELG1 genotoxic: 6.1%

How did O=C(NN=C1CCCCCCCCCCC1)c1cccc(S(=O)(=O)N2CCOCC2)c1 do in these assays?
FLuc counter: 3.2%; Rab9 prom act: -7.6%; SMN2 splice up: -7.8%; NPC1 prom act: -0.6%; Luc counter: 12.6%; ELG1 genotoxic: -0.1%

How did O=C(CCCC(=O)N1CCN(c2ccccc2F)CC1)c1ccccc1 do in these assays?
FLuc counter: 26.9µM*; Rab9 prom act: 4.47µM*; NPC1 prom act: inconclusive; ELG1 genotoxic: inconclusive

What do the screens show for `Cc1ccc(NC(=S)Nc2cc(C)on2)cc1`?
FLuc counter: 26.9µM*; Rab9 prom act: 2.82µM*; NPC1 prom act: 1.41µM*; ELG1 genotoxic: inconclusive

Compound activity as filed in PubChem BioAssay.
